High-throughput results: PubChem BioAssay, several laboratories
Mdm2 MdmX PPI: inhibitors of human Mdm2-MdmX association, primary screen, cell-based, luminescence, split luciferase, SaOS-2, uHTS; Protein Mdm4 (Homo sapiens) + E3 ubiquitin-protein ligase Mdm2 (Homo sapiens), …; SaOS-2 split-luciferase Mdm2/MdmX complementation; inhibition, % at 8 µM; hit rate 3% among 330,000;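 active = inhibition of at least 50% at 8 µM in the primary screen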
Target sequence (O15151 whole entry, looked up): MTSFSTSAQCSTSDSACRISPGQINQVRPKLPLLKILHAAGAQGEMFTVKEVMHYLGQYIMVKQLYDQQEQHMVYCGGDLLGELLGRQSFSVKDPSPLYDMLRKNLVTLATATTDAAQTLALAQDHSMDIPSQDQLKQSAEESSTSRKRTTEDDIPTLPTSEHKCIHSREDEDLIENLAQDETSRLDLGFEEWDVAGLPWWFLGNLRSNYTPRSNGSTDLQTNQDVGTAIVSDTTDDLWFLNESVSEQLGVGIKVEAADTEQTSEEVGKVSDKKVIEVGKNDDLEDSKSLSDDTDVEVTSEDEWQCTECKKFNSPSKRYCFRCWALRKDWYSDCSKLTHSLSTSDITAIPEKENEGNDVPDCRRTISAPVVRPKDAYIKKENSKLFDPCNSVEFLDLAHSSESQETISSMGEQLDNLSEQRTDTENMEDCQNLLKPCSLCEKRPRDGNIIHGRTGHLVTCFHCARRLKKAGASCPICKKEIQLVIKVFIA
Target sequence (Q00987 whole entry, looked up): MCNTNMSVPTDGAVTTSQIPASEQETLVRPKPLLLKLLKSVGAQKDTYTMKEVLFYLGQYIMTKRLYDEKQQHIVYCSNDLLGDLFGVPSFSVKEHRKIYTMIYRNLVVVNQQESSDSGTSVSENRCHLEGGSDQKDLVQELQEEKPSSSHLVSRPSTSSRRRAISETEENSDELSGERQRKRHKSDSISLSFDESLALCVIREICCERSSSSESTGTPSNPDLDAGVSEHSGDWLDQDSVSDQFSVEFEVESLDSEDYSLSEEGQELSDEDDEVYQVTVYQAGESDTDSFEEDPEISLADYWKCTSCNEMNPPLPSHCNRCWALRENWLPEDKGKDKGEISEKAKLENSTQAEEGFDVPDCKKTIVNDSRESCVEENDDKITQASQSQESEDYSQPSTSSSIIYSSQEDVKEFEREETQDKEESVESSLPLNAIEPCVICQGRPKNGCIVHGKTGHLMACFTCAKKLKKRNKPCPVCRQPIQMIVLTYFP
HSP90 inh: HSP90 inhibitors, primary screen, cell lysate, luminescence | hit rate 0.91% among 290,000 | inhibition, % at 5.6 µM | Rabbit reticulocyte lysate, luciferase refolding luminescence, 3 h | AID 1789, 2009;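 active = inhibition above the screen-wide mean plus 3 SD, computed separately per campaign, cut at about 16% in these data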;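 also: 0% = DMSO wells and 100% = 60 µM geldanamycin wells; inhibitors lower the luminescence because luciferase stays unfolded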
KKLEB cytotox: cytotoxicity in KKLEB CF airway cells, primary screen, cytotoxicity control for CF NF-kB inhibitor project, cell-based, uHTS, fluorescence assay plates; KKLEB CF airway cells viability, ATPlite luminescence, overnight; hits give low values; cells stimulated with P. aeruginosa culture filtrate; activity change (cytotoxicity), % at 5 µM; hit rate 0.36% among 360,000; AID 602141, 2011;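 active = corrected activity change at or below -50% at 5 µM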
CF NFkB inh: inhibitors of PAF-induced NF-kB signaling, primary screen, cell-based, GFP fluorescence, uHTS; KKLEB NF-kB-GFP reporter, GFP fluorescence overnight; inhibition, % at 5 µM; hit rate 0.86% among 360,000;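 active = at least 50% inhibition at 5 µM, scaled per plate between neutral and stimulator controls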;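 also: PAF is a Pseudomonas aeruginosa culture filtrate used as stimulus; plate controls were PAF-stimulated DMSO wells for no effect and unstimulated DMSO wells for full effect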
Peg3 promoter: Peg3 promoter-driven luciferase inhibitors, primary screen, cell-based, HeLa, luciferase luminescence. HeLa PEG-Prom luciferase reporter, overnight. inhibition, % at 20 µM. hit rate 1.7% among 360,000. AID 588405, 2011;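 active = inhibition of at least 50% at 20 µM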
LGR2 antag: inhibitors of bursicon-induced LGR2 CRE-luciferase signal, primary screen, cell-based, HEK293, CRE-luciferase reporter, bursicon stimulation; AID 720647, 2013; bursicon-stimulated, 4 h; hit rate 0.35% among 380,000; Drosophila bursicon receptor LGR2 (rickets); inhibition, % at 9.99 µM;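 active = drop in luminescence signal, shown as inhibition above about 50% in the replicate tests, limit read from the data, passing the limit was not always enough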;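 also: agonist challenge used bursicon conditioned medium at about half maximal strength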
Starred values were filed as active, the others as inactive; ? = inconclusive; . = not tested or not shown. Sampled rows, rich in hits. Any-hit rate of the full collection: about 3.6%.

SMILES | Mdm2 MdmX PPI | HSP90 inh | KKLEB cytotox | CF NFkB inh | Peg3 promoter | LGR2 antag
Cc1ccc(S(=O)(=O)N(C)C[C@H]2Oc3c(NC(=O)C4CCOCC4)cccc3C(=O)N([C@H](C)CO)C[C@H]2C)cc1 | . | . | . | . | . | 1
COc1ccc(C)cc1N1C(=N)/C(=C2/Nc3ccccc3S2)C(c2ccccc2)C1=O (configuration not stated) | . | 3 | 0 | -6 | 91* | .
Cc1ncc(CO)c2c1Oc1nc(-c3ccccc3)nc(SCC(=O)N3CCOCC3)c1C2 | 28 | -2 | -15 | 14 | 80* | 1
O=c1c(Cl)c(Nc2cccc(Cl)c2)cnn1-c1nc2ccccc2s1 | -73 | 16* | 0 | -4 | -179 | 14
COCC#Cc1cnc2c(c1)C(=O)N([C@@H](C)CO)C[C@@H](C)[C@H](CN(C)C(=O)CN1CCOCC1)O2 | . | . | . | . | . | -5
Cc1ccc(S(=O)(=O)c2c(C)nn(C(C)(C)C)c2OC(=O)c2ccco2)cc1 | 9 | 1 | -2 | 22 | 45 | 8
CC(O)CC(=O)OC[C@]12CC[C@H]3[C@@](C)(CC[C@H]4C(C)(C)CCC[C@]34C)[C@@H]1CC(C1=CC(=O)OC1O)O2 (some centres not stated) | . | . | -88* | 104* | 99* | .
Cc1c(NC(=O)Cn2[nH]c(=O)c3ccccc3c2=O)c(=O)n(-c2ccccc2)n1C | 6 | 10 | 1 | -8 | -3 | .
O=C(NCC1CCCO1)C(c1ccncc1)N(Cc1cccs1)C(=O)CN1C(=O)c2ccccc2S1(=O)=O (configuration not stated) | -18 | -6 | -16 | 6 | 8 | -12
Clc1ccc(-n2cnc3c(Cl)ncnc32)cc1Cl | . | . | -8 | -3 | 74* | -16
Clc1ccc2c(N/N=C/c3ccc(Br)cc3)ccnc2c1 | . | 3 | -16 | -17 | 105* | ?
COc1ccc(C)cc1NC(=O)NC1CCCc2ccccc21 (configuration not stated) | 36 | 2 | 2 | 11 | 55* | 7
S=C(NCCCc1ccccc1)NC1CCCCC1 | -17 | -1 | 16 | -15 | -86 | -43
Cc1cc(O)c(-c2cc(C(=O)Nc3ccc(S(=O)(=O)N4CCOCC4)cc3)[nH]n2)cc1C | 23 | -3 | 9 | 5 | 60* | .
CCOc1cc2c(c3c1C(c1ccccc1)N(S(=O)(=O)c1ccc(C)cc1)C3)C(=O)C=CC2=O (configuration not stated) | . | . | -67* | 56* | 101* | .
O=C(Nc1ccccc1)OCCN1CCN(Cc2ccccc2)CCC1=O | -27 | 2 | -8 | 28 | -6 | 2
CN(C)C(=O)C[C@@H]1CC[C@@H]2[C@H](COC[C@@H](O)CN2Cc2ccc(C(F)(F)F)cc2)O1 | . | . | . | . | . | 5
C[C@@H]1CN([C@@H](C)CO)C(=O)c2cc(NC(=O)Nc3ccc(F)cc3)ccc2O[C@@H]1CN(C)C(=O)Nc1ccc(C(F)(F)F)cc1 | . | . | . | . | . | 29
CCC(=O)N1CC[C@H]2[C@H](CO)Nc3ccc(C#Cc4ccccc4F)cc3[C@H]21 | . | . | . | . | . | -10
CCCC#Cc1ccc2c(c1)O[C@@H](CN(C)Cc1ccc3c(c1)OCO3)[C@H](C)CN([C@@H](C)CO)S2(=O)=O | . | . | -22 | 32 | 63* | 11
OCCN(CCO)c1ccc2ccccc2c1 | 30 | -1 | -6 | -8 | -10 | 20
CC(=O)Cn1ncc(Br)c(Br)c1=O | . | 1 | -83* | 96* | 98* | 106*
O=C(c1ccccn1)N1CC[C@H]2[C@H](CO)Nc3ccc(-c4ccccc4)cc3[C@H]21 | . | . | . | . | . | -13
N=c1c2c(-c3ccccc3)c(-c3ccccc3)n(Cc3ccco3)c2ncn1CCCn1ccnc1 | . | 2 | -20 | 21 | 66* | .
C=CC(=O)N1C/C(=C/c2ccc(F)cc2)C(=O)/C(=C\c2ccc(F)cc2)C1 | . | . | -69* | 91* | 107* | 101*
O=C(C[C@H]1C/C=C\CC[C@@H](Cc2ccc(F)cc2)C(=O)O[C@H](c2ccccc2)CNC1=O)N[C@H](CO)Cc1ccccc1 | 12 | . | -41 | 11 | 81* | 19
